Inconclusive results are not listed. Activity calls are given as the source filed them. Calls follow the shape of the dose curve; as a rule, active = well fitted activation curve with a large enough effect in the signal ratio in the repeat runs (not every such curve was filed as active); inconclusive = weak or mixed curves, or effect the other way; inactive = flat fitted curve, though single readings scatter; the % refers to the signal ratio.
Assay: qHTS assay to identify small molecule agonists of the endoplasmic reticulum stress response signaling pathway (AID 1159516)
Conditions: ESRE-bla HeLa, ER stress beta-lactamase reporter, 5 h; series mostly up to 61 µM
Source text: National Center for Advancing Translational Sciences [NCATS]
NIH Chemical Genomics Center [NCGC]
U.S. Environmental Protection Agency [EPA]
National Institutes of Environmental Health Sciences [NIEHS]
National Toxicology Program [NTP]
U.S. Food and Drug Administration [FDA]
Endoplasmic Reticulum (ER) plays an important role in cellular signaling, protein folding/maturation, stress response, lipid biosynthesis, calcium storage and release etc. Under stress conditions, proteins in ER misfold or unfold, and leading to the expression of ER stress responsive genes. ER stress has been associated with a variety of pathophysiological conditions such as cancer, inflammation, neurodegenerative diseases, diabetes, ischemic heart disease etc. To identify the compounds that induce ER stress response, an ER stress reporter cell line, CellSensor ESRE-bla HeLa (Life Technologies, Carlsbad, CA) containing a beta-lactamase reporter gene under control of the Endoplasmic reticulum Stress Response Element (ESRE) was used to screen Tox21 10K compound library.
Tox21 Assay Protocol Summary:
ESRE-bla HeLa cells were dispensed at 1,500 cells/6 uL of assay medium per well into black wall/clear-bottom 1536-well plates using a Multidrop Combi (ThermoFisher Scientific, Waltham, MA) dispenser. After the assay plates were incubated at 37 C and 5% CO2 for an overnight, 23 nL of compounds dissolved in DMSO, positive controls or DMSO only was transferred to the assay plate by a Pintool station (Kalypsys, San Diego, CA). The assay plates were incubated at 37 C and 5% CO2 for 5 hr. One uL of LiveBLAzer B/G FRET substrate (Life Technologies) was added using a Flying Reagent Dispenser (Aurora Discovery, San Diego, CA) and the plates were incubated at room temperature for 2 hr. Fluorescence intensity (405 nm excitation, 460 nm and 530 nm emissions) was measured using an Envision plate reader (PerkinElmer, Shelton, CT).

SMILES	outcome
ClCc1cccnc1	inactive
CC(C#N)CCC#N (stereo not given)	inactive
CCCCOC(=O)c1ccccc1C(=O)OCCCC	inactive
O=[N+]([O-])c1ccc([As](=O)(O)O)cc1	inactive
CCCCCOC(=O)c1ccccc1C(=O)OCCCCC	inactive
NCC(O)c1ccc(O)cc1 (stereo not given)	inactive
CCCCCCCCCl	inactive
CCNc1nc(NC(C)(C)C)nc(SC)n1	inactive
Cc1cc(-c2cc(C)c(N)c(C)c2)cc(C)c1N	inactive
COC(=O)NS(=O)(=O)c1ccc(N)cc1	inactive
CCOP(=S)(OCC)SCCSCC	inactive
CN=C=S	inactive
Cc1[nH]c(=O)n(C(C)(C)C)c(=O)c1Cl	inactive
CCOP(=S)(OCC)Oc1cnc2ccccc2n1	inactive
CCCCN(CC)C(=O)SCCC	inactive
C=C(C)CCl	inactive
CN(C)N=O	inactive
CC1C=[C-]C=C1.[C-]#[O+].[C-]#[O+].[C-]#[O+].[Mn]	inactive
CCCN(CCC)c1c([N+](=O)[O-])cc(C(F)(F)F)cc1[N+](=O)[O-]	inactive
Clc1ccccc1Cl	inactive

SMILES	outcome
Nc1c(Cl)c(Cl)nc(C(=O)O)c1Cl	inactive
Nc1ccc(Cc2ccc(N)cc2)cc1	inactive
CC(C)OC(=O)Nc1ccccc1	inactive
CN1C(=O)CN=C(c2ccccc2)c2cc(Cl)ccc21	inactive
Cc1ccc(N)cc1Cl	inactive
Nc1ccc(Oc2ccc(N)cc2)cc1	inactive
CC(C)=C[C@@H]1[C@@H](C(=O)OCc2coc(Cc3ccccc3)c2)C1(C)C	inactive
CC(C)OC(=O)Nc1cccc(Cl)c1	inactive
CC(C)C#N	inactive
COCCl	inactive
COP(N)(=O)SC (stereo not given)	inactive
NCCc1ccc(O)cc1	inactive
Nc1ccccc1C(=O)O	inactive
CC(C)C1(C)N=C(c2nc3ccccc3cc2C(=O)O)NC1=O (stereo not given)	inactive
CCOP(OCC)OCC	inactive
C1CN2CCN1CC2	inactive
C#CC(C)(C)NC(=O)c1cc(Cl)cc(Cl)c1	inactive
OCCN(CCO)CCO	inactive
CCCCN(CCCC)SN(C)C(=O)Oc1cccc2c1OC(C)(C)C2	inactive
O=c1[nH]c2ccccc2c(=O)o1	inactive

Reference: PubChem BioAssay (Tox21)
